Results from PubChem BioAssay AID1159580 (chemical genetic matrix, 2015).
Out of some 5,500 compounds screened, about 2,000 (36%) were called active. Roughly 18% stayed inconclusive and do not appear here. No stated cut-off is given here; in the data, active means normalized growth mostly below about 0.91 (no sharp cut-off); inconclusive means no clear call, values can overlap the other calls; inactive means mostly above about 0.92. The list shows a part of the results.

Experiment: chemical genetic growth profiling, strain panel (AID 1159580);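 further: tested at 20 µM; growth read once vehicle control cultures reached saturation at 30 °C; 1 = growth at the plate median or of vehicle wells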
Conditions: S. cerevisiae deletion strains, growth OD

Measured: normalized growth

CCOP(=S)(OCC)Oc1nc(Cl)c(Cl)cc1Cl
active: locus YBR009C, strain hhf1, stronger effect = lower value 0.873 | locus YDR137W, strain rgp1, stronger effect = lower value 0.832 | locus YDR392W, strain spt3, stronger effect = lower value 0.615 | locus YER155C, strain BEM2 (second series), stronger effect = lower value 0.748 | locus YHR142W, strain chs7, stronger effect = lower value 0.847 | locus YJL164C, strain tpk1, stronger effect = lower value 0.914
inactive: locus YAL013W, strain DEP1, stronger effect = lower value 1.01 | locus YAL021C, strain ccr4, stronger effect = lower value 0.974 | locus YAL026C, strain drs2, stronger effect = lower value 0.941 | locus YAL030W, strain snc1, stronger effect = lower value 0.951 | locus YBL061C, strain skt5, stronger effect = lower value 0.964 | locus YBR021W, strain FUR4, stronger effect = lower value 1.01 | locus YBR023C, strain chs3, stronger effect = lower value 0.963 | locus YBR171W, strain sec66, stronger effect = lower value 0.95 | locus YBR229C, strain ROT2, stronger effect = lower value 0.997 | locus YBR231C, strain swc5, stronger effect = lower value 0.963 | locus YBR279W, strain paf1, stronger effect = lower value 0.98 | locus YCL011C, strain gbp2, stronger effect = lower value 0.938 | locus YCL016C, strain dcc1, stronger effect = lower value 0.981 | locus YCL029C, strain bik1, stronger effect = lower value 0.99 | locus YCL069W, strain vba3, stronger effect = lower value 0.972 | locus YCR088W, strain abp1, stronger effect = lower value 0.951 | locus YDL005C, strain med2, stronger effect = lower value 0.968 | locus YDL035C, strain GPR1, stronger effect = lower value 1.03 | locus YDL040C, strain nat1, stronger effect = lower value 0.955 | locus YDL074C, strain BRE1, stronger effect = lower value 0.985 | locus YDL101C, strain DUN1, stronger effect = lower value 1.01 | locus YDL134C, strain PPH21, stronger effect = lower value 0.988 | locus YDL185W, strain tfp1, stronger effect = lower value 0.994 | locus YDL192W, strain arf1, stronger effect = lower value 0.989 | locus YDR001C, strain nth1, stronger effect = lower value 0.948 | locus YDR069C, strain doa4, stronger effect = lower value 0.949 | locus YDR101C, strain arx1, stronger effect = lower value 0.981 | locus YDR150W, strain NUM1, stronger effect = lower value 1.01 | locus YDR159W, strain sac3, stronger effect = lower value 0.952 | locus YDR162C, strain NBP2, stronger effect = lower value 1.01 | locus YDR195W, strain ref2 1.03 | locus YDR297W, strain sur2, stronger effect = lower value 0.957 | locus YDR318W, strain mcm21, stronger effect = lower value 0.981 | locus YDR334W, strain swr1, stronger effect = lower value 0.947 | locus YDR335W, strain msn5, stronger effect = lower value 0.973 | locus YDR388W, stronger effect = lower value 0.986 | locus YDR502C, strain sam2, stronger effect = lower value 0.988 | locus YEL003W, strain gim4, stronger effect = lower value 0.964 | locus YEL037C, strain rad23, stronger effect = lower value 0.959 | locus YEL061C, strain CIN8 (second series), stronger effect = lower value 0.957 | locus YEL061C, strain CIN8, stronger effect = lower value 1 | locus YER015W, strain faa2, stronger effect = lower value 0.964 | locus YER016W, strain bim1, stronger effect = lower value 0.973 | locus YER110C, stronger effect = lower value 0.993 | locus YER111C, strain swi4, stronger effect = lower value 0.958 | locus YER155C, strain BEM2, stronger effect = lower value 1 | locus YER167W, strain BCK2, stronger effect = lower value 1.01 | locus YFR010W, strain ubp6, stronger effect = lower value 0.961 | locus YGL078C, strain dbp3, stronger effect = lower value 0.98 | locus YGL086W, strain mad1, stronger effect = lower value 0.987 | locus YGL167C, strain pmr1, stronger effect = lower value 0.947 | locus YGL173C, strain kem1, stronger effect = lower value 0.977 | locus YGL227W, strain vid30, stronger effect = lower value 0.935 | locus YGL240W, strain doc1, stronger effect = lower value 0.949 | locus YGL248W, strain PDE1, stronger effect = lower value 1.01 | locus YGL253W, strain hxk2, stronger effect = lower value 0.948 | locus YGR078C, strain PAC10, stronger effect = lower value 0.987 | locus YGR135W, strain pre9, stronger effect = lower value 0.986 | locus YGR229C, strain SMI1, stronger effect = lower value 0.98 | locus YGR252W, strain gcn5, stronger effect = lower value 0.976 | locus YHR013C, strain ard1, stronger effect = lower value 1.07 | locus YHR027C, strain rpn1, stronger effect = lower value 0.966 | locus YHR030C, strain SLT2, stronger effect = lower value 1.01 | locus YHR079C, strain IRE1 (second series), stronger effect = lower value 0.991 | locus YHR094C, strain hxt1, stronger effect = lower value 0.983 | locus YHR129C, strain ARP1, stronger effect = lower value 0.995 | locus YHR200W, strain rpn10, stronger effect = lower value 0.986 | locus YIL066C, strain RNR3, stronger effect = lower value 0.991 | locus YIL073C, strain SPO22, stronger effect = lower value 0.961 | locus YIL125W, strain kgd1, stronger effect = lower value 0.981 | locus YIR030C, strain dcg1, stronger effect = lower value 0.991 | locus YJL092W, strain hpr5, stronger effect = lower value 0.959 | locus YJL095W, strain BCK1 (second series), stronger effect = lower value 0.949 | locus YJL095W, strain BCK1, stronger effect = lower value 0.973 | locus YJL115W, strain asf1, stronger effect = lower value 0.971 | locus YJL129C, strain trk1, stronger effect = lower value 0.921 | locus YJL134W, strain LCB3, stronger effect = lower value 1.01 | locus YJL154C, strain vps35, stronger effect = lower value 0.937 | locus YJL166W, strain qcr8, stronger effect = lower value 0.961 | locus YJL168C, strain set2, stronger effect = lower value 0.988 | locus YJL187C, strain SWE1 (second series), stronger effect = lower value 0.996 | locus YJR043C, strain POL32, stronger effect = lower value 1.02
